Common to all, as to assay: DAPPL (digital affinity profiling via proximity ligation, sequencing); 10 mM Tris-HCl pH 7.5, 50 mM NaCl, 1 mM DTT, 4% glycerol, room temperature, 30 min; GST-TFs on glutathione beads, 16-mer random dsDNA library, 0.1% formaldehyde crosslink after washing; high values mean tight binding
One assay concerns the target T1, FEV (Homo sapiens, UniProt Q99581 1-238).
T1 sequence: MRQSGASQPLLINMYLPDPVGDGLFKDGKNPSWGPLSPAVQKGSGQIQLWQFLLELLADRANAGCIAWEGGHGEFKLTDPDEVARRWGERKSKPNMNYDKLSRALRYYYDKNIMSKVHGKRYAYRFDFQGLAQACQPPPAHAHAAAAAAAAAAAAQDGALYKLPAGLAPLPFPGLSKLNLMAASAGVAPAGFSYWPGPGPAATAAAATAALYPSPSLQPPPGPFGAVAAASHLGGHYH
Conditions: protein: recombinant; tags: N-terminal GST; dsDNA, one strand shown. The procedure, abridged: (§1)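 Beads coated with glutathione captured GST-fused human transcription factors that had been expressed in yeast, and the factors were then given DNA barcodes and pooled with a tag-only sample. The pools were incubated with 200 nmole of a random double-stranded 16-mer DNA library in Tris/NaCl/DTT/glycerol buffer for 30 min at room temperature, washed, crosslinked with 0.1% formaldehyde and proximity-ligated with BsaI/T4 ligase at 37 °C for 1 h. PCR amplification and Illumina NextSeq500 sequencing came last. Binding signal is each hexamer's read frequency for a factor divided by its frequency for the tag-only sample.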

The next assay deals with ETV5 (Homo sapiens, UniProt P41161 1-510). Conditions: protein: recombinant; tags: N-terminal GST; dsDNA, one strand shown. The procedure, abridged:
as §1

The next assay deals with HSF1 (Homo sapiens, UniProt Q00613 1-529). Conditions: protein: recombinant; tags: N-terminal GST; chain copies: 3; dsDNA, one strand shown. The method in brief:
as §1

A further assay concerns the target T2, SPIC (Homo sapiens, UniProt Q8N5J4 1-248).
T2 sequence: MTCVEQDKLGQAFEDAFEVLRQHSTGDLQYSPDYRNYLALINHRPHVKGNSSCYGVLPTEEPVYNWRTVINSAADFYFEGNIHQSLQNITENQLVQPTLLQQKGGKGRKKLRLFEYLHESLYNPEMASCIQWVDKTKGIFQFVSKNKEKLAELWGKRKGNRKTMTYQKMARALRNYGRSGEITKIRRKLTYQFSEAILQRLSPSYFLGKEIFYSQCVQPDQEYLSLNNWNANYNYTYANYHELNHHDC
To be noted: protein: recombinant; tags: N-terminal GST; dsDNA, one strand shown. The procedure, abridged: as §1

The target of the next assay is ELF4 (Homo sapiens, UniProt Q99607 1-663). Conditions: protein: recombinant; tags: N-terminal GST; dsDNA, one strand shown. The procedure, abridged: as §1
A further assay addresses T3, ELK4 (Homo sapiens, UniProt P28324-2 1-405).
T3 sequence: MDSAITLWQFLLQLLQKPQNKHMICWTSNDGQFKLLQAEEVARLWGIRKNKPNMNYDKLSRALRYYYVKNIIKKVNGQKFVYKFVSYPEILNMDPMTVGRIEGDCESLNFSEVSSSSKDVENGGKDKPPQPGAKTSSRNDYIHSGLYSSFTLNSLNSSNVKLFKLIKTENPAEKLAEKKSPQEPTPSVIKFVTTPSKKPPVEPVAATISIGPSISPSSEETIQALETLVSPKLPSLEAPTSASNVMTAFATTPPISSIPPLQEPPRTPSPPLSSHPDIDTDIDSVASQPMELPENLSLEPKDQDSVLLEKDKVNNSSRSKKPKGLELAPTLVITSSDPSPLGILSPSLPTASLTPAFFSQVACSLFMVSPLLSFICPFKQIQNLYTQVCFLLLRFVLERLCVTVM
Conditions: protein: recombinant; tags: N-terminal GST; dsDNA, one strand shown. The procedure, abridged: as §1

Another assay deals with T4, ETV2 (Homo sapiens, UniProt O00321 1-342).
T4 sequence: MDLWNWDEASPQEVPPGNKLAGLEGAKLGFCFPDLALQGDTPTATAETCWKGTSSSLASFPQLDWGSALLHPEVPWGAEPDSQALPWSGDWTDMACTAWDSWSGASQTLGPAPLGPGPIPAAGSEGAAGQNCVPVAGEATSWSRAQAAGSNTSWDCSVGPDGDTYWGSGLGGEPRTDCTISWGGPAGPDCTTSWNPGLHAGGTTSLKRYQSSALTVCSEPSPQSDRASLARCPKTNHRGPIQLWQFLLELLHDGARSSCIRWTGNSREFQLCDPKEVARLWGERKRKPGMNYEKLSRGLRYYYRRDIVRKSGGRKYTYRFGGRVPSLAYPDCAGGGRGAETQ
To be noted: protein: recombinant; tags: N-terminal GST; dsDNA, one strand shown. The method in brief:
as §1

A further assay concerns the target T5, ELF3 (Homo sapiens, UniProt P78545 1-371).
T5 sequence: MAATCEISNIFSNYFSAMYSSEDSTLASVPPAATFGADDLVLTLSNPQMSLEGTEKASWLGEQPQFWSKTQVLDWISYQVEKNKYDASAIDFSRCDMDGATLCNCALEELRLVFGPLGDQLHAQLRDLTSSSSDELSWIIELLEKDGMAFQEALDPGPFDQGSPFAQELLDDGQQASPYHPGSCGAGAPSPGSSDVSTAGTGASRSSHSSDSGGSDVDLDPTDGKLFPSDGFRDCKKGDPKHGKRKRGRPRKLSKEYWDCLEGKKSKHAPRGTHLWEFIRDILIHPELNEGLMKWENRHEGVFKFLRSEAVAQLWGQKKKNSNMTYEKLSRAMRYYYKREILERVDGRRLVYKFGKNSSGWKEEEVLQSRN
Conditions: protein: recombinant; tags: N-terminal GST; dsDNA, one strand shown. The method in brief:
as §1

The next assay concerns the target CRX (Homo sapiens, UniProt O43186 1-299). To be noted: protein: recombinant; tags: N-terminal GST; dsDNA, one strand shown. The method in brief: as §1
A further assay addresses ETV1 (Homo sapiens, UniProt P50549 1-477). To be noted: protein: recombinant; tags: N-terminal GST; dsDNA, one strand shown. The method in brief: as §1
A further assay concerns the target T6, ERF (Homo sapiens, UniProt P50548 1-548).
T6 sequence: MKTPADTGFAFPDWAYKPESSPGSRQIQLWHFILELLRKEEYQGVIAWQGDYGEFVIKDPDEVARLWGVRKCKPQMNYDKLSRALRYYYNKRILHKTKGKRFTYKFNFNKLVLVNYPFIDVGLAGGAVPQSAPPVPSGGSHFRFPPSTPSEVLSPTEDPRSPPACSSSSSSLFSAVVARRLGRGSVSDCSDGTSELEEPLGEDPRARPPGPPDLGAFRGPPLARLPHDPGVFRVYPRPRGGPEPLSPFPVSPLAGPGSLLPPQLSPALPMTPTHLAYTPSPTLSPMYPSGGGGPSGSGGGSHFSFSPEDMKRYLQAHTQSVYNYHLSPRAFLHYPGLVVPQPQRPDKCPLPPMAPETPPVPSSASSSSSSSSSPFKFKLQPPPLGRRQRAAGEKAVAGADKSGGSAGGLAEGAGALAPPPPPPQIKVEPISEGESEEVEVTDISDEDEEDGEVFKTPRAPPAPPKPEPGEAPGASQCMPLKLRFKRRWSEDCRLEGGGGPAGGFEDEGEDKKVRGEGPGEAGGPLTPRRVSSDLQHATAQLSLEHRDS
Conditions: protein: recombinant; tags: N-terminal GST; dsDNA, one strand shown. The procedure, abridged: as §1

Another assay has as its target T7, ETV3L (Homo sapiens, UniProt Q6ZN32 1-361).
T7 sequence: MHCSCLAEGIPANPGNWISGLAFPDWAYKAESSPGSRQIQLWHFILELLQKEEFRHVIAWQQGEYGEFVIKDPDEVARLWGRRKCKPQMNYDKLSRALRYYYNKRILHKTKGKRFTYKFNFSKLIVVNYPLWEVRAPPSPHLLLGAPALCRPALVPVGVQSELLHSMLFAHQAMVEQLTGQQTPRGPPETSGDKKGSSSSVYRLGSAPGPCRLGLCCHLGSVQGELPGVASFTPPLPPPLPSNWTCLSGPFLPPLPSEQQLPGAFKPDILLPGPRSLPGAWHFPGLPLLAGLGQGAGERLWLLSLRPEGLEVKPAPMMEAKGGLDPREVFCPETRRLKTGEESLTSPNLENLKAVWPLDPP
Conditions: protein: recombinant; tags: N-terminal GST; dsDNA, one strand shown. The procedure, abridged:
as §1

The next assay deals with T8, ETS2 (Homo sapiens, UniProt P15036 1-469).
T8 sequence: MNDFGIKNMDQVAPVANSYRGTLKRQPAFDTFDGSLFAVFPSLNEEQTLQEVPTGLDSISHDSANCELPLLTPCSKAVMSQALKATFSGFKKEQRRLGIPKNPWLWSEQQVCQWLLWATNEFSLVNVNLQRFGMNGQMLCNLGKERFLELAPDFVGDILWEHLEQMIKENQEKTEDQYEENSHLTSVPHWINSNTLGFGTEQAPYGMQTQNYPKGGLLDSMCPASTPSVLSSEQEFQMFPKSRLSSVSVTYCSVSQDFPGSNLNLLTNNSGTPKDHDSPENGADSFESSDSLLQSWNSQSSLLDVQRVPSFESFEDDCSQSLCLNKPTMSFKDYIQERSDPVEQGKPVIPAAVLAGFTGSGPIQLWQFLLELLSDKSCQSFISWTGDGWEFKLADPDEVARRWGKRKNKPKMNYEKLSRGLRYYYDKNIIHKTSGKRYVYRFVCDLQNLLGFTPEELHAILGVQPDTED
To be noted: protein: recombinant; tags: N-terminal GST; dsDNA, one strand shown. The method in brief:
as §1

In a further assay the target is T9, SPDEF (Homo sapiens, UniProt O95238 1-335).
T9 sequence: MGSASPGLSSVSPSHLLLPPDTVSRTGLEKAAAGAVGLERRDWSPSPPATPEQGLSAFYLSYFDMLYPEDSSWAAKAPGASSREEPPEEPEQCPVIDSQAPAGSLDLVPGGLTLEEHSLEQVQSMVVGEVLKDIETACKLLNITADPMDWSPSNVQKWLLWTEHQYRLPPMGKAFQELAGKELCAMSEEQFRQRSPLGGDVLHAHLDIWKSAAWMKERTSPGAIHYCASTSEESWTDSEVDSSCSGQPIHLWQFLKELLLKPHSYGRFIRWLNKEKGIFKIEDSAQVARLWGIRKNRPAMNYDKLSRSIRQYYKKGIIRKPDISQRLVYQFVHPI
To be noted: protein: recombinant; tags: N-terminal GST; dsDNA, one strand shown. The method in brief:
as §1

The next assay has as its target T10, ETV7 (Homo sapiens, UniProt Q9Y603 1-341).
T10 sequence: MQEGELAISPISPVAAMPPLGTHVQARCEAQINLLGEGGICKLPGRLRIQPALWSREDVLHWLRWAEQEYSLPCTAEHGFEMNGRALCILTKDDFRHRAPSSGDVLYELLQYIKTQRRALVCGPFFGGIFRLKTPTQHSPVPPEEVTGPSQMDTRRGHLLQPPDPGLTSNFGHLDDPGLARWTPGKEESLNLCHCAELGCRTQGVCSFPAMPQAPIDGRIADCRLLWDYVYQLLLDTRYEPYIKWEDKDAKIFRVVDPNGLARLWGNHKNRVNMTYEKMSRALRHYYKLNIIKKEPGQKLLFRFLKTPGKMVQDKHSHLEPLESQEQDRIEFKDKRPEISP
To be noted: protein: recombinant; tags: N-terminal GST; dsDNA, one strand shown. The method in brief: as §1

Another assay concerns the target T11, ELF5 (Homo sapiens, UniProt Q9UKW6-2 1-255).
T11 sequence: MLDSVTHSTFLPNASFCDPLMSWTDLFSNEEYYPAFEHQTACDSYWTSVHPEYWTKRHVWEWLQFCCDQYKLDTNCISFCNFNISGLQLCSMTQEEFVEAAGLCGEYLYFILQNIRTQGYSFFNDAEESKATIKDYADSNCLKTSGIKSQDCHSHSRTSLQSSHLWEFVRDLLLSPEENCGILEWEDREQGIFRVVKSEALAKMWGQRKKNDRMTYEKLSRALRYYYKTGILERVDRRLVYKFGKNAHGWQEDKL
To be noted: protein: recombinant; tags: N-terminal GST; dsDNA, one strand shown. The method in brief:
as §1

The target in a further assay is T12, ETV3 (Homo sapiens, UniProt P41162-2 1-143).
T12 sequence: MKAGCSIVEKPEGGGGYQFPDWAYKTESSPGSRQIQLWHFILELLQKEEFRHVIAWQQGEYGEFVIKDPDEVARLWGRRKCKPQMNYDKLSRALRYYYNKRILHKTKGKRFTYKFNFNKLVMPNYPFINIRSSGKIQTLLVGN
Conditions: protein: recombinant; tags: N-terminal GST; dsDNA, one strand shown. The procedure, abridged: as §1

A further assay deals with ETV6 (Homo sapiens, UniProt P41212 1-452). To be noted: protein: recombinant; tags: N-terminal GST; dsDNA, one strand shown. The method in brief:
as §1

ELF4, sequence (Q99607 whole entry): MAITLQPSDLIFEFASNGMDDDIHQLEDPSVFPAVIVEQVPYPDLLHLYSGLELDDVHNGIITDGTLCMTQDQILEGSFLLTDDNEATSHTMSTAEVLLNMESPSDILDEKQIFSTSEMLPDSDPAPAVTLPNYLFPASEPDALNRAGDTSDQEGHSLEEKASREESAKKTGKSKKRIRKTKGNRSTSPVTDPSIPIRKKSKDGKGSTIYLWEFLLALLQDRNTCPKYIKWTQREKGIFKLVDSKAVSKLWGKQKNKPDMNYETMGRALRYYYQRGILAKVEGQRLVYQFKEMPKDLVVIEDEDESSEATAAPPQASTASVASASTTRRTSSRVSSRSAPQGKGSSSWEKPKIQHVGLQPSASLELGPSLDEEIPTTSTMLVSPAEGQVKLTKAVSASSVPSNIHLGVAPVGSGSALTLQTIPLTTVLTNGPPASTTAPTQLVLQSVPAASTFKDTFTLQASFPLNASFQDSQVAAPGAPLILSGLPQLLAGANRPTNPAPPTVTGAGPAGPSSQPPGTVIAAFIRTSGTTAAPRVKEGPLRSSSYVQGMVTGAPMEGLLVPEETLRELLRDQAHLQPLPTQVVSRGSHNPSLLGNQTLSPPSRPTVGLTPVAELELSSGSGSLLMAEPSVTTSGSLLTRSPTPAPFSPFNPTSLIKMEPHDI
ETV6, sequence (P41212 whole entry): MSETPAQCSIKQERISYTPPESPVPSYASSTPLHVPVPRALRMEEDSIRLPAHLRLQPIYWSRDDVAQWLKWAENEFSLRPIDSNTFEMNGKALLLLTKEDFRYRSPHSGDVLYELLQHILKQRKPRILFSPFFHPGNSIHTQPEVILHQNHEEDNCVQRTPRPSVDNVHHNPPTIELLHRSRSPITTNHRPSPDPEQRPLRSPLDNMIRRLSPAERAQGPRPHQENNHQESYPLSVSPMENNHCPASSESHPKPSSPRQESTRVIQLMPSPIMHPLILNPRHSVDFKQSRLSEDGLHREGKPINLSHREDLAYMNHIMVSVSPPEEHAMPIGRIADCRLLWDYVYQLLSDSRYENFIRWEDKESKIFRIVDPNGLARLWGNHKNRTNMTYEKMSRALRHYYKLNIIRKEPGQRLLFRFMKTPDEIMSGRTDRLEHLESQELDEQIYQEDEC
CRX, sequence (O43186 whole entry): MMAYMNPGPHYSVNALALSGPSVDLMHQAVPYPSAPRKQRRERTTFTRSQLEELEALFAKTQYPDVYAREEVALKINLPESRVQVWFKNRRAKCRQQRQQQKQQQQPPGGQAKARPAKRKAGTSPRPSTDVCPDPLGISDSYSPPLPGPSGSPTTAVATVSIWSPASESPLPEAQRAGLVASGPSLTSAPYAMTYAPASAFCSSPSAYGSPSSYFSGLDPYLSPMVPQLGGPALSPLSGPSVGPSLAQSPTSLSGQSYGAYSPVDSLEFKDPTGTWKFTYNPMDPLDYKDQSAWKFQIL
ETV5, sequence (P41161 whole entry): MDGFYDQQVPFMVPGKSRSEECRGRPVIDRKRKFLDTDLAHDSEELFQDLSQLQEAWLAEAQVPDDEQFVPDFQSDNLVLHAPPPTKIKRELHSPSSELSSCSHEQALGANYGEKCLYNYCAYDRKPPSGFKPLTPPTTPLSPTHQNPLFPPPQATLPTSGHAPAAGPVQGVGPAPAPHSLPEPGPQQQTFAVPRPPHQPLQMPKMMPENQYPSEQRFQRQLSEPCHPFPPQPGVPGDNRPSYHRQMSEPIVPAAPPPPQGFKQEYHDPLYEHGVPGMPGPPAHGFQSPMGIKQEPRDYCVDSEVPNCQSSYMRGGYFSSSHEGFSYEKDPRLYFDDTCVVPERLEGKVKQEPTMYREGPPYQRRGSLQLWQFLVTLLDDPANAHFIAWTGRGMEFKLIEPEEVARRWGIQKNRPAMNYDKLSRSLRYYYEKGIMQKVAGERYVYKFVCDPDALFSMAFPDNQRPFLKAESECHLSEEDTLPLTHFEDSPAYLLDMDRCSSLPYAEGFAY
ETV1, sequence (P50549 whole entry): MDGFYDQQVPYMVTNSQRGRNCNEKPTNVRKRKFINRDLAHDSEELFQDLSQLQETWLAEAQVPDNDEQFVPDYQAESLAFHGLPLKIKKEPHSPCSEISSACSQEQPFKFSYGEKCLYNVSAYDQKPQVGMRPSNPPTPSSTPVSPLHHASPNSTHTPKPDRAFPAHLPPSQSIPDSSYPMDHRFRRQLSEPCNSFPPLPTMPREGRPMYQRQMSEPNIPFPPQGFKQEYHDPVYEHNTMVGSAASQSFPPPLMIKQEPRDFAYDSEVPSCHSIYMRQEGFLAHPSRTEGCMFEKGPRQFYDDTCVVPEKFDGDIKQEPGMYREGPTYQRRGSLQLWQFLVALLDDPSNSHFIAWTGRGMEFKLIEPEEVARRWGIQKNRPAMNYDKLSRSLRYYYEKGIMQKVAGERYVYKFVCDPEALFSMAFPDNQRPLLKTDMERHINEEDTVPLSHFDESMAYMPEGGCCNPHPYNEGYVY
HSF1, sequence (Q00613 whole entry): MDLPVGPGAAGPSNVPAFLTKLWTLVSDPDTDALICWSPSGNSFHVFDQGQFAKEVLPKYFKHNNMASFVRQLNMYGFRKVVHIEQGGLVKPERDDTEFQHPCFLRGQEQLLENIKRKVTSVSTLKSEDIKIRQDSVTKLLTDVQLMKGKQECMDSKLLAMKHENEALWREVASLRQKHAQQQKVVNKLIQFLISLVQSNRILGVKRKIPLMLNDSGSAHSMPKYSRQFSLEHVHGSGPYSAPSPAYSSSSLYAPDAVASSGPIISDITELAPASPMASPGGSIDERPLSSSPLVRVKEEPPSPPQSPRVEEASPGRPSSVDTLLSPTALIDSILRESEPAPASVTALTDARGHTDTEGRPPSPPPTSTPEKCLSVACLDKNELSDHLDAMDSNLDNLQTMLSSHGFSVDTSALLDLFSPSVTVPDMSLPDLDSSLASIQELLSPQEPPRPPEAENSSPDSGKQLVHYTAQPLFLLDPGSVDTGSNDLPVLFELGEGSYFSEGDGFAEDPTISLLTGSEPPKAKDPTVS

AGCTTC: the binding signal with FEV was 1.84 fold enrichment (6-mer frequency, TF over GST control); with ETV5 it was 1.85 fold enrichment (6-mer frequency, TF over GST control); with HSF1 it was 1.93 fold enrichment (6-mer frequency, TF over GST control); with SPIC, 1.75 fold enrichment (6-mer frequency, TF over GST control); with ELF4 it was 1.67 fold enrichment (6-mer frequency, TF over GST control); with ELK4, 1.64 fold enrichment (6-mer frequency, TF over GST control). The binding signal in the assay with ETV2 was 1.74 fold enrichment (6-mer frequency, TF over GST control); with ELF3, 1.58 fold enrichment (6-mer frequency, TF over GST control); with CRX, 1.62 fold enrichment (6-mer frequency, TF over GST control); in the assay with ETV1, 1.62 fold enrichment (6-mer frequency, TF over GST control); in the assay with ERF, 1.75 fold enrichment (6-mer frequency, TF over GST control); in the assay with ETV3L it was 1.64 fold enrichment (6-mer frequency, TF over GST control). The binding signal is 1.77 fold enrichment (6-mer frequency, TF over GST control) with ETS2; 1.67 fold enrichment (6-mer frequency, TF over GST control) in the assay with SPDEF; 1.65 fold enrichment (6-mer frequency, TF over GST control) with ETV7; 2.21 fold enrichment (6-mer frequency, TF over GST control) in the assay with ELF5; 1.77 fold enrichment (6-mer frequency, TF over GST control) with ETV3; 1.84 fold enrichment (6-mer frequency, TF over GST control) with ETV6.

These data come from PMC7862700, “An all-to-all approach to the identification of sequence-specific readers for epigenetic DNA modifications on cytosine”.
